The text below walks through data of ChEMBL document CHEMBL1201862, “PubChem BioAssay data set” (2004).

Molecules are shown by their SMILES. Hit rate of the full screen: of about 400,000 compounds, about 1,900 (0.47%) were called active. Not shown: some 14% with an inconclusive outcome. No rule for the calls is given here. The entries come from a sample that favours actives as a whole.

In this assay the target is Ataxin-2 (Homo sapiens) (UniProt Q99700). As to the kind of experiment: qHTS for Inhibitors of ATXN expression. It counts as functional. (In qHTS, concentration-response curves come from the screen itself.)
Chain of Ataxin-2 (Homo sapiens) (Q99700 whole entry): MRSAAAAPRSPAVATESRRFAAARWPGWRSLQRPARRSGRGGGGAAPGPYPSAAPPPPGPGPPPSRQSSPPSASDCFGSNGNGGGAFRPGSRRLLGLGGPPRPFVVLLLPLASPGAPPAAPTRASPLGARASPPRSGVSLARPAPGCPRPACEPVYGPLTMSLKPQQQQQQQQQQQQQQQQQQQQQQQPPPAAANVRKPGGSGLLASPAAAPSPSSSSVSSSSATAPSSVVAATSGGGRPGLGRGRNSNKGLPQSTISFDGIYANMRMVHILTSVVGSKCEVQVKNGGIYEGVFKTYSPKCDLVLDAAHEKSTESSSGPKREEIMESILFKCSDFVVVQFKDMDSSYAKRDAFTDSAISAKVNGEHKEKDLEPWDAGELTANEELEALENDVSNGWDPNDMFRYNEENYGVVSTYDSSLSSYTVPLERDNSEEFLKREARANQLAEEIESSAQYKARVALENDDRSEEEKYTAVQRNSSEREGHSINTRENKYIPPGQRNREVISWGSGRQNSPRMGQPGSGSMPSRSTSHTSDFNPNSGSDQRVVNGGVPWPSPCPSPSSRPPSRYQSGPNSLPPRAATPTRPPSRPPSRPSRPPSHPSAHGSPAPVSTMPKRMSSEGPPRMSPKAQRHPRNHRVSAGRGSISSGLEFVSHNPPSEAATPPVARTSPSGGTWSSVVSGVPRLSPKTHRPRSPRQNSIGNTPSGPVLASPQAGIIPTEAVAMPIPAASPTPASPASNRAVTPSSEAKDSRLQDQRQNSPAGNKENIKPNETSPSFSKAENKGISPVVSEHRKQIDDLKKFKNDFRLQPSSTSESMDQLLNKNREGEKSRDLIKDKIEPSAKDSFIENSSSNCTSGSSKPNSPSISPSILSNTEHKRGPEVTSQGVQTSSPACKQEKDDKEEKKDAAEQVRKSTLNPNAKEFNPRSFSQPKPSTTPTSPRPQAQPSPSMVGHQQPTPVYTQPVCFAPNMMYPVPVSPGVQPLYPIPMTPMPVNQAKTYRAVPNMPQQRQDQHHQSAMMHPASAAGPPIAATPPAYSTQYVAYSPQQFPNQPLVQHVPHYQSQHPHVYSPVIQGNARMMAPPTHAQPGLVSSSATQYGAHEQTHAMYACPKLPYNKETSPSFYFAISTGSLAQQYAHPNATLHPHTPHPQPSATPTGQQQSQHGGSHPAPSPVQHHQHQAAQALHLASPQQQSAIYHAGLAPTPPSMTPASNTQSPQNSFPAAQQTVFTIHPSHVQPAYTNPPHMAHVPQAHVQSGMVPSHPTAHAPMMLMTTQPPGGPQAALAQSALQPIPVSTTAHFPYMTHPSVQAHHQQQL
On to `Cc1ccccc1CN1Cc2cnnn2-c2ccccc2C1C#N` (stereo not drawn), for which the Potency was 17.8 µM (active).

`CCOC(=O)[C@]12Cc3ccccc3[C@H]1N(C)C(=O)c1cc(OC)ccc12`: the Potency is 31.6 µM (active).

For the compound `O=C1NC(=O)C(=CNc2cc(F)cc(F)c2)C(=O)N1`, the Potency entry was “inactive”.

On to `CCn1cc(C(=O)NCCc2ccc(OC)c(OC)c2)c(=O)c2cc(S(=O)(=O)N(C)C3CCCCC3)ccc21`, for which the Potency is 25.1 µM (active).

Consider `Cc1ccnc(NS(=O)(=O)c2ccc(NC=C3C(=O)N(C)C(=O)N(C)C3=O)cc2)n1`, for which the Potency entry is “inactive”.

On to `COP(=O)(OC)c1nc(-c2ccc([N+](=O)[O-])cc2)oc1N1CCCCC1`, for which the Potency result was “inactive”.

With `Nc1c(C(=O)NCCN2CCOCC2)c2nc3ccccc3nc2n1Cc1ccco1`, the Potency entry is “inactive”.

On to `COc1ccc(CC(N)c2csc(NC(=O)Nc3ccccc3Oc3ccccc3)n2)cc1` (stereo not drawn), for which the Potency is 39.8 µM (active).

Take `N=C(N)N/N=C/c1ccc(N2CCOCC2)cc1`: the Potency entry is “inactive”.

As to `COc1ccc(-n2nnnc2C(c2ccccc2OC(F)(F)F)N2CCC3(CC2)C(=O)NCN3c2ccccc2)cc1` (stereo not drawn), the Potency was 39.8 µM (active).

For `Cc1ccc(N2C(=O)/C(=C/NCc3ccccn3)C(=O)NC2=S)cc1`, the Potency entry is “inactive”.

For the compound `O=[N+]([O-])c1ccc(N2CCOCC2)c2c1no[n+]2[O-]`, the Potency is 3.98 µM (active).

With `CCOP(=O)(OCC)c1nc(-c2cccc3ccccc23)oc1N1CCOCC1`, the Potency entry was “inactive”.

Turning to `CCOc1ccc(NS(=O)(=O)c2ccc(Cl)c(NN=C3C(=O)NC(=S)NC3=O)c2)cc1Br`, the Potency is 28.2 µM (active).

Regarding `O=C(NCc1ccccc1)c1cccn(Cc2cccc(Cl)c2)c1=O`, the Potency entry is “inactive”.

`Cc1c(CC(=O)N2C[C@H]3C[C@@H](C2)c2cccc(=O)n2C3)c(=O)oc2c(C)c(O)ccc12`: the Potency result is “inactive”.

For the compound `CCC(C(=O)Nc1ccc(Cl)cc1)N1CCCC1=O` (stereo not drawn), the Potency entry is “inactive”.

On to `COc1ccc(C[C@@H]2NC[C@H](O)[C@@H]2OC(C)=O)cc1`, for which the Potency is 0.0891 µM (active).

With `CC[C@@H]1CN2CCc3cc(OC)c(OC)cc3[C@H]2C[C@@H]1C[C@H]1NCCc2cc(OC)c(OC)cc21`, the Potency was 0.316 µM (active).

Take `Nc1c(C(=O)Nc2ccc(Cl)cc2)sc2nc3c(cc12)N1CCC3CC1`: the Potency result was “inactive”.

Consider `CCCCn1nnnc1C(c1cccc(OC)c1OC)N1CCC2(CC1)C(=O)NCN2c1ccccc1` (stereo not drawn), for which the Potency was 39.8 µM (active).

`COc1ccc(OC)c(CN2CCN(C(=O)Cc3ccccc3)CC2)c1`: the Potency entry is “inactive”.

Turning to `CCC(C)NC(=O)c1c(N)n(CCCOC)c2nc3ccccc3nc12` (stereo not drawn), the Potency result is “inactive”.

On to `CCC1(OC(=O)CN)C(=O)OCc2c1cc1n(c2=O)Cc2cc3ccccc3nc2-1` (stereo not drawn), for which the Potency result is “inactive”.

In the case of `Cc1c(CC(=O)N2C[C@H]3C[C@@H](C2)c2cccc(=O)n2C3)c(=O)oc2cc(O)c(Cl)cc12`, the Potency result was “inactive”.

On to `CN(C)CC(C(=O)Cc1ccccc1)c1ccccc1` (stereo not drawn), for which the Potency was 25.1 µM (active).

As to `CC(C)OC(=O)c1c(N)n(CC2CCCO2)c2nc3ccccc3nc12` (stereo not drawn), the Potency entry is “inactive”.

In the case of `CCC(C)NC(=O)c1c(N)n(CC2CCCO2)c2nc3ccccc3nc12` (stereo not drawn), the Potency result was “inactive”.

As to `COc1cccc(C(=O)NCc2nc(-c3cccc(NC(=O)c4ccoc4C)c3)oc2C)c1OC`, the Potency was 28.2 µM (active).

For `C[C@@]12CC[C@H](O)C[C@@H]1CC[C@H]1[C@H]2CC[C@@]2(C)[C@@H](C3=CC(=O)OC3)CC[C@]12O`, the Potency was 0.708 µM (active).

Regarding `C#CCN1C(=O)S/C(=C\c2ccc(N3CCOCC3)cc2C)C1=O`, the Potency result is “inactive”.

Consider `O=c1ccc2cc(O[C@@H]3O[C@H](CO)[C@@H](O)[C@H](O)[C@H]3O)c(O)cc2o1`, for which the Potency entry is “inactive”.

`Cc1cccc(N2C(=O)NC(=O)/C(=C/c3cc4c(cc3[N+](=O)[O-])OCO4)C2=O)c1`: the Potency result was “inactive”.

Regarding `C=CCn1c(=O)/c(=C\c2ccccn2)s/c1=C(/C#N)C(=O)NCC1CCCO1` (stereo not drawn), the Potency result is “inactive”.

In the case of `O=C(c1cccn2c(=O)c3cc(Cl)ccc3nc12)N1CCC2(CC1)OCCO2`, the Potency result is “inactive”.

As to `COc1ccc(Br)cc1CNCCc1ccc2c(c1)OCO2`, the Potency entry is “inactive”.

With `CCOC(=O)[C@]12Cc3c(cc(OC)c(OC)c3OC)[C@H]1N(C)C(=O)c1cc(OC)ccc12`, the Potency was 11.2 µM (active).

Regarding `CCCNC(=O)c1c(N)n(CC2CCCO2)c2nc3ccccc3nc12` (stereo not drawn), the Potency entry was “inactive”.

With `CCc1ccc2c(c1)Sc1ccccc1CC2N1CCN(C)CC1` (stereo not drawn), the Potency result was “inactive”.

`CC(C)OCCCNC(=O)c1c(N)n(CC2CCCO2)c2nc3ccccc3nc12` (stereo not drawn): the Potency result was “inactive”.

Turning to `Brc1cccc(CNCCc2ccc3c(c2)OCO3)c1`, the Potency result was “inactive”.

Take `Cc1ccc(-c2cc(-c3ccc(C)cc3)[n+](-c3ccccc3)c(-c3ccc(C)cc3)c2)cc1`: the Potency is 17.8 µM (active).

In the case of `COCCNC(=O)c1c(NC(=O)c2ccc(Br)o2)n(Cc2ccccc2)c2nc3ccccc3nc12`, the Potency entry is “inactive”.

Consider `CN(C)c1ccc(C=C2C(=O)NC(=S)NC2=O)cc1`, for which the Potency was 44.7 µM (active).

As for `Clc1ccc2sc(C3CCNCC3)nc2c1`, the Potency entry was “inactive”.

As to `CCOc1ccc(C(=O)Nc2cccc(C(=O)OCc3cc(=O)n4nc(C5CC5)sc4n3)c2)cc1`, the Potency is 3.55 µM (active).

As for `COc1ccc(OCC(=O)N2CCN(C/C=C/c3ccccc3)CC2)cc1`, the Potency entry is “inactive”.

Turning to `C=C(C=O)CC1CC(O)[C@]2(C)OC3CC4OC5C[C@]6(C)O[C@]7(C)CCC8OC9C[C@]%10(C)OC%11C(C)=CC(=O)OC%11CC%10OC9C[C@@H](C)C8OC7CC6O[C@]5(C)CC5OC5C4OC3CC2O1` (stereo partly drawn), the Potency was 1.26 µM (active).

`O=C(CCN1CCN(c2ccccc2)CC1)c1ccc(Br)cc1`: the Potency was 39.8 µM (active).

For the compound `O=C1NCN(c2ccccc2)C12CCN(C(c1cccs1)c1nnnn1Cc1ccccc1)CC2` (stereo not drawn), the Potency is 39.8 µM (active).

Consider `O=C1NC(=O)N(CCc2ccccc2)C(=O)/C1=C\NN1CCOCC1`, for which the Potency result was “inactive”.

Regarding `O=C(CN1C(=O)CN=C(c2ccccc2)c2ccccc21)Nc1cccc(C(F)(F)F)c1`, the Potency was 31.6 µM (active).

With `CCCCCCCCN1C(=O)[C@H](CC(=O)NCCc2ccccc2OC)C[C@@]2(C(=O)OC)CCCCC=C12`, the Potency was 25.1 µM (active).

Consider `COCCCn1c(=O)/c(=C\c2ccccc2OC(F)F)s/c1=C(/C#N)C(=O)NCCOC`, for which the Potency entry is “inactive”.

Consider `O=[N+]([O-])/C=C/c1c(Cl)cccc1Cl`, for which the Potency is 4.74 µM (active).

For the compound `COc1cccc(C(c2nnnn2-c2ccc3c(c2)OCCO3)N2CCC3(CC2)C(=O)NCN3c2ccccc2)c1OC` (stereo not drawn), the Potency is 39.8 µM (active).

`Oc1nc2ccccc2n1C1CCN(C(c2cccs2)c2nnnn2Cc2ccccc2)CC1` (stereo not drawn): the Potency is 22.4 µM (active).

As for `Oc1nc2ccccc2n1C1CCN(C(c2ccccc2)c2nnnn2-c2ccc3c(c2)OCCO3)CC1` (stereo not drawn), the Potency is 14.1 µM (active).

In the case of `CC1(C)OC(c2ccccc2)=C/C(=C/C=C2C(=O)NC(=S)NC2=O)O1`, the Potency result was “inactive”.

As for `Oc1nc2ccccc2n1C1CCN(C(CCc2ccccc2)c2nnnn2-c2ccc3c(c2)OCCO3)CC1` (stereo not drawn), the Potency was 39.8 µM (active).

Consider `COc1ccc(CN2Cc3cnnn3-c3ccccc3C2C#N)cc1` (stereo not drawn), for which the Potency is 12.6 µM (active).

As for `NP(=O)(Oc1ccc(Cl)cc1)Oc1ccc(Cl)cc1`, the Potency entry is “inactive”.

`Cc1ccc(C)c(S(=O)(=O)Nc2ccc3c(c2)CCCN3C(=O)c2cccs2)c1`: the Potency was 39.8 µM (active).

On to `COc1ccc(N2C(=O)NC(=O)/C(=C\c3c[nH]c4ccccc34)C2=O)cc1`, for which the Potency result is “inactive”.

Consider `N#CC1=C(N)Oc2c(c(=O)oc3ccccc23)C1c1ccc([N+](=O)[O-])o1` (stereo not drawn), for which the Potency entry is “inactive”.

Take `O=C(Cn1c(NCCCl)nc2ccccc21)c1ccc(Br)cc1`: the Potency result was “inactive”.

Turning to `CC[N+](C)(CC)CCC[n+]1c(-c2ccccc2)c2cc(N)ccc2c2ccc(N)cc21`, the Potency was 11.2 µM (active).

As for `COc1ccc(-c2nc(CN3C(=O)CN=C(c4ccccc4)c4cc(Cl)ccc43)c(C)o2)cc1`, the Potency was 35.5 µM (active).

As for `Ic1ccccc1CNC1C2CCN(CC2)C1C(c1ccccc1)c1ccccc1` (stereo not drawn), the Potency was 15.8 µM (active).

Regarding `Cc1cccc(C)c1-n1nnnc1C(c1ccnc2ccccc12)N1CCC2(CC1)C(=O)NCN2c1ccccc1` (stereo not drawn), the Potency is 39.8 µM (active).

As for `Nc1ccc2ccc3cccc[n+]3c2c1`, the Potency result was “inactive”.

Turning to `O=c1ccc2cc(O[C@@H]3O[C@@H](CO)[C@H](O)[C@@H](O)[C@@H]3O)c(O)cc2o1`, the Potency entry is “inactive”.

`CC(C)OCC(O)CN1CC2C[C@@H](C1)Cn1c2cccc1=O` (stereo partly drawn): the Potency entry is “inactive”.

For the compound `N#Cc1cccc(NC(=O)CSc2nc3c(cc2C#N)N2CCC3CC2)c1`, the Potency entry was “inactive”.

In the case of `CC(Cc1ccccc1)NC(=O)CCCCC(=O)NC(C)Cc1ccccc1` (stereo not drawn), the Potency entry is “inactive”.

For `CN1/C(=C\C=C2C(=O)NC(=S)NC2=O)C(C)(C)c2ccccc21`, the Potency is 35.5 µM (active).

Regarding `COc1ccc(N2C(=O)NC(=O)/C(=C(/C)NCCc3c[nH]c4ccccc34)C2=O)cc1`, the Potency result was “inactive”.

For `COc1ccc(NC(=O)c2cccn(Cc3ccc(Cl)cc3)c2=O)c(OC)c1`, the Potency result is “inactive”.

With `CCOc1ccc(N2C(=O)NC(=O)/C(=C\c3ccccc3[N+](=O)[O-])C2=O)cc1`, the Potency result is “inactive”.

As for `O=c1c2ccccc2nc(/C=C/c2ccc(O)c(O)c2)n1-c1ccccc1`, the Potency entry was “inactive”.

With `Cc1sc2ncnc(N3CCC(C(=O)Nc4ccc(C#N)c(Cl)c4)CC3)c2c1C`, the Potency is 39.8 µM (active).

In the case of `CC[C@H](C)/C=C(C)/C=C/C1=CC2=C(Cl)C(=O)[C@](C)(OC(C)=O)C(=O)C2=CO1`, the Potency was 28.2 µM (active).

In the case of `CC(C)(C)n1nnnc1C(c1cccc2ccccc12)N1CCC2(CC1)C(=O)NCN2c1ccccc1` (stereo not drawn), the Potency is 39.8 µM (active).

With `O=C1NCN(c2ccccc2)C12CCN(C(c1ccccc1OC(F)(F)F)c1nnnn1Cc1ccccc1)CC2` (stereo not drawn), the Potency was 39.8 µM (active).

On to `C=CC[C@@H](CC/C=C/C=C/CC/C=C\[C@@H]1CSC([C@@H]2C[C@@H]2C)=N1)OC`, for which the Potency was 17.8 µM (active).

As to `O=C1NC(=S)N(c2ccc(F)cc2)C(=O)/C1=C\c1ccoc1`, the Potency entry is “inactive”.

With `Cc1ccc(OCCOc2cccc(C=C3C(=O)NC(=O)NC3=O)c2)cc1`, the Potency entry was “inactive”.

As for `O=C1C2(Cl)C3(Cl)C4(Cl)C(Cl)(Cl)C5(Cl)C3(Cl)C1(Cl)C5(Cl)C24Cl` (stereo not drawn), the Potency is 39.8 µM (active).

Regarding `O=[N+]([O-])c1ccc(N2CCOCC2)c2cccnc12`, the Potency entry is “inactive”.

Take `CC[n+]1c(C=CN(C)c2ccccc2)sc2ccc(Cl)cc21`: the Potency is 17.8 µM (active).

As to `CCCCn1c(N)c(C(=O)NCCN2CCOCC2)c2nc3ccccc3nc21`, the Potency result is “inactive”.

Turning to `CCC1(O)C(=O)OCc2c1cc1n(c2=O)Cc2cc3cc(O)ccc3nc2-1` (stereo not drawn), the Potency result is “inactive”.

Consider `C=C1C(=O)O[C@@H]2C[C@@H](C)[C@H]3C=CC(=O)[C@]3(O)C[C@@H]12`, for which the Potency was 22.4 µM (active).
